Source: PubChem BioAssay (National Center for Advancing Translational Sciences (NCATS))
aSyn rescue – alpha-synuclein toxicity inhibition in yeast | 370,000 tested, 0.14% active | Potency, µM (doses to about 46.1 µM), for the others: top-dose growth rescue (activation), most hits filed as activators | AID 652106 | Yeast expressing alpha-synuclein, growth rescue, BacTiter-Glo, 24 h; note: potency is the fitted concentration of half-maximal effect; % of control where 0% means no effect; nearly all actives have a fitted effect of over 65% in size
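Screening used galactose-induced yeast with toxic alpha-synuclein levels, exposed to compound for 24 hr at 30 deg C. Cell growth, read with BacTiter-Glo luminescence, gave the measured signal.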
FUS suppressor – suppressors of FUS proteinopathy in yeast. Potency, µM (top dose mostly 76.6 µM), most hits filed as activators. S. cerevisiae FUS-expressing, growth rescue, OD600, 24 h. 390,000 tested, 0.24% active;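 note: potency is the fitted concentration of half-maximal effect; plate controls were DMSO vehicle for no effect and reference control for full effect; nearly all actives have a fitted effect of over 55% in size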
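Read-out: OD at 600 nm after 24hr at 30C, reporting rescue of FUS-induced yeast toxicity. Cells at OD 0.005 in galactose (2%) minimal medium; compounds tested in a dilution series; CP55940 titration from 92uM final as control.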
TDP43 rescue – inhibitors of TDP-43 toxicity in yeast; Potency, µM (top dose mostly 46.1 µM), for inactives: at the top dose growth rescue (activation), most hits filed as activators; 410,000 tested, 1.8% active; TDP-43 expressing yeast growth rescue, BacTiter-Glo, 24 h; note: potency is the fitted concentration of half-maximal effect; % of control where 0% means no effect; nearly all actives have a fitted effect of over 50% in size
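Luminescence from BacTiter-Glo reports growth of TDP-43-expressing yeast after 24 hr at 30 deg C with compound. Cells were raffinose-pregrown to mid-log, then seeded in galactose medium at OD600=0.02.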
Abeta rescue – A-beta toxicity reversal in yeast. yeast expressing A-beta42, growth rescue, OD600, 48 h; response scale: 0% DMSO, 100% iron-clioquinol control. Potency, µM (doses to about 46.1 µM), hits mostly activators. 410,000 tested, 0.063% active. AID 1347071; note: potency is the fitted concentration of half-maximal effect; nearly all actives have a fitted effect of over 55% in size
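Growth rescue measured by 600 nm absorbance after 48 h yeast culture at 30 C with compound. Values normalized between DMSO and an equimolar ferric chloride plus clioquinol control.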
Akt phos inh – blocks phosphorylation of Akt; Neuro2A IGF-stimulated pAkt S473 HTRF, 20 min; active compounds read low; activity change, % for hits at 50 µM; 360,000 tested, 0.32% active; AID 651550; in the data active = activity change below about -80%; inconclusive = mostly about -51% to -80%; note: % is set by controls: 0 for no effect and ±100 for the full control effect
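Neuro2A cells in DMEM with 0.5% FBS, overnight at 37 deg C, given compound at single 50 µM final, then IGF (6 nM final) for 20 min at 37 deg C. Lysed; phospho-Akt Ser473 by HTRF after 24 h, 665/615 ratio.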
* = called active by the depositor; i = inactive; ? = inconclusive; . = no result shown; ! = not active in a repeat; [ ] = another dose, or the depositor's remark. Hits are enriched below; roughly 2.3% of the tested compounds scored in any of these assays. Unless noted, calls come from the whole dose curve; as a rule, active = well fitted curve in the direction sought with a large enough effect; inconclusive = small, poorly fitted or top-dose-only effect, or another doubt; inactive = no such curve, though single readings can be large; an effect the other way counts as inactive or inconclusive.

SMILES | aSyn rescue | FUS suppressor | TDP43 rescue | Abeta rescue | Akt phos inh
CC(C)c1ccc(NC(=O)c2ccc(F)c(S(=O)(=O)N3CCCC3)c2)cc1 | . | i | -15% | i | .
Cc1ccccc1[C@@]1(C)ON(c2ccccc2C(F)(F)F)C1=O | 14% | i | 11% | i | i
COC(=O)c1nnn(CC(=O)Nc2c(C)cccc2C)c1N | . | i | ? | i | .
CC1CCC(NC(=O)c2ccc(CS(=O)(=O)c3c(Cl)cccc3Cl)o2)CC1 (centres undefined) | . | i | 35µM* | i | .
O=C(Nc1cccc(NC(=O)c2cccnc2)c1)c1cccnc1 | -6% | i | -11% | i | i
COc1ccc2c(c1)C(=NO)c1cc(OC)ccc1-2 | -5% | i | 11µM* | i | i
COc1cccc(NC(=O)CCSc2ccc3ccccc3n2)c1 | 13% | . | 13µM* | i | i
O=c1sc(Nc2ccccc2)nc2ccsc12 | 14% | i | 18µM* | i | i
COc1ccc(OCCSc2nnc3sc4ccccc4n23)cc1 | 12% | i | 16µM* | i | i
COc1ccc(CNC(=O)CCc2c(C)nn(-c3ccc(N4CCCC4)nn3)c2C)c(OC)c1 | . | i | 3% | i | .
Cc1onc(-c2ccccc2Cl)c1C(=O)Nc1ccc(-n2nncc2C(C)(C)C)cc1 | -1% | i | -8% | i | i
CCSC(=O)N1c2ccc(OC)cc2C=CC1C#N (centres undefined) | 4% | . | 22µM* | i | i
CCC(=O)NC(c1ccc(Cl)cc1Cl)c1ccc2cccnc2c1O (centres undefined) | ? | ? | . | i | i
C=CCOc1c(Cl)cc(CNCCC)cc1Cl | 1% | i | -2% | i | -91%*
CCCOc1ccc(CC(=O)NCc2ccco2)cc1OC | 8% | i | 1% | i[9.22 µM] | i
O=c1cc(C(O)C[N+](=O)[O-])occ1OCc1ccccc1 (centres undefined) | -7% | 32µM* | -8% | i | i
CC(CCc1ccccc1)NC(=O)c1cc2sccc2n1C (centres undefined) | 9% | i | 8% | i | i
CC(C)c1ccc(NC(=O)c2cc(S(=O)(=O)NCc3ccccc3Cl)ccc2F)cc1 | . | ? | ? | i | .
O=C(O)/C=C/C(=O)Nc1ccc2c(c1)C(=O)c1ccccc1C2=O | 22µM* | i | ? | ? | i
O=C(NCc1ccccc1Cl)c1ccc2c(O)c(S(=O)(=O)c3ccccc3)c(=O)[nH]c2c1 | . | i | 13% | i | .
CCc1ccc(-c2nc(CN3CCC(C(=O)NCCc4ccc(Cl)cc4)CC3)c(C)o2)cc1 | . | i | -5% | i | .
CCCCCCSc1cc(-c2nc3cc(C)ccn3c2NCCCC)ccc1OC | -57% | 28µM*! | -91% | i | i
O=C(Nc1ccccc1-c1ccccc1)c1ccc(Br)o1 | -12% | i | 22µM* | i | i
Cc1nc(C(=O)NNC(=O)c2ccc(Cl)cc2)cs1 | 2% | i | -2% | i | i
CCCCNc1nc(N(C)c2ccccc2)nc(-n2ccnc2)n1 | 28% | i | 14µM* | i | i
SMILES | aSyn rescue | FUS suppressor | TDP43 rescue | Abeta rescue | Akt phos inh
CCN(CCCNC(=O)c1cc2cc3ccc(OC)cc3nc2s1)c1ccccc1 | . | i | -8% | i | .
COc1ccccc1CNC(=O)CC1N=C2c3ccccc3N=C(SCC(=O)Nc3ccc(F)cc3)N2C1=O (centres undefined) | . | ? | 8% | i | .
CC(C)(C)c1cc(NS(=O)(=O)c2ccc3c(c2)OCCO3)on1 | -2% | i | 13µM* | ? | i
COc1ccccc1NC(=O)c1c(-c2ccc(C)cc2)nnc2ccccc12 | . | i | 2% | i | .
COc1cc(C(=O)NC2CC(=O)N(c3cccc(F)c3)C2)cc(OC)c1OC (centres undefined) | . | i | 23% | i | .
O=C(CSc1ccc(Cl)cc1)N1N=CCC1c1ccccc1 (centres undefined) | -6% | i | 13µM* | i | i
Cc1c(CCNC(=O)Cc2ccccc2)sc2nc(-c3ccc(F)cc3)nn12 | . | i | 10µM* | i | .
